Assay results published in PubChem BioAssay AID504336 (NMMLSC, 2011).
Several values for one entry are separate records, joined by “and”; a condition that tells them apart may be missing. Equal values may be shown once. Values without a mark were called inactive.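 How the source made its calls: active means compounds whose GFP signal falls below 65% of the DMSO control level; inconclusive means fewer than 70 yeast cells counted in the well; inactive means the rest.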

Assay: TOR branch reporter RPL19A-GFP response – cell-based, S. cerevisiae, third cherry pick, flow cytometry, confirmation (AID 504336);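 further: median GFP fluorescence of all gated yeast cells by flow cytometry; ratio of well median fluorescence to plate mean of DMSO wells with DMSO = 100%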
Details: S. cerevisiae RPL19A-GFP strain, 3 h, at 10 µM, active compounds read low

Point of comparison: `C=CCNc1ncnc2ccccc12`, GFP response relative to DMSO 103%. Against it:
- CC1=NNC(=O)/C1=C\c1cn(-c2ccccc2)nc1-c1ccc(F)cc1 — lower, 89.7%
- COc1ccccc1Nc1nc(NCCO)nc(N)c1[N+](=O)[O-] — lower, 102%
- COc1cccc2c(Cl)c(CCCl)c(C)nc12 — lower, 99.3%
- COc1cc(OC)cc(C(=O)Nc2ccc(-c3nc4ccccc4o3)cc2)c1 — the same, 103%
- CSc1nc(S(C)(=O)=O)nc2[nH]c(=O)[nH]c12 — lower, 100%
- COc1ccc(NC(=O)ON=C2c3ccccc3-c3ccccc32)cc1 — higher, 107%
- Cc1ccc(Nc2cc(=O)[nH]c(=O)[nH]2)cc1C — lower, 96.5%
- COc1ccc(N/C=C/C(=O)c2ccc(Cl)cc2)cc1 — lower, 102%
- FC(F)Oc1cccc2cccnc12 — lower, 95.4%
- C[n+]1cccc2cccc([O-])c21 — lower, 98.3%
- CCCC(=O)Nn1cnc2c(c1=O)C1(CCCC1)Cc1ccccc1-2 — lower, 102%
- COc1ccc(OC)c2c(C)cc(C)nc12 — lower, 98.5%
- CCCCC(=O)NCCc1cc2c(OC)ccc(OC)c2[nH]c1=O — lower, 97.5%
- CNc1nc(N)c([N+](=O)[O-])c(Nc2ccccc2OC)n1 — the same, 103%
- Cc1ccc2c(Cl)cc(Cl)c(OCC(=O)O)c2n1 — higher, 104%
- O=C1c2ccccc2C(=O)c2c1cccc2N(CCO)CCO — lower, 99.8%
- O=C(Nc1ccccc1)O/N=C1\CCCCC1c1ccc([N+](=O)[O-])cc1[N+](=O)[O-] (centres undefined) — lower, 96.5%
- O=C(O)CCCCCNc1ncnc2ccc(Br)cc12 — lower, 99.8%
- O=C(O)c1ccc(C=NNC(=O)c2cccc3ccccc23)cc1 — lower, 97.2%
- Cc1cccc(Nc2cc(=O)[nH]c(=O)[nH]2)c1C — lower, 98.5%
- O=C(Nc1ccccc1Cl)ON=C1c2ccccc2-c2ccccc21 — lower, 102%
- CCc1c(C)nc2c(OC)cccc2c1Cl — lower, 102%
- C=CCNc1nc(N)c([N+](=O)[O-])c(Nc2ccccc2OC)n1 — lower, 102%
- NC(=O)COc1cccc2cccnc12 — lower, 102%
- O=C(Nc1ccccc1)O/N=C1/CCCc2occc21 — lower, 100%
- CC(C)Nc1ncnc2ccc(Br)cc12 — lower, 97.8%
- Cc1nc(Nc2ccc(Br)cc2Br)c([N+](=O)[O-])c(=O)[nH]1 — lower, 100%
- Cn1c(NCCCO)nc2c(c1=O)C1(CCCCC1)Cc1ccccc1-2 — lower, 102%
- C/C(=C\C(=O)c1ccc(Cl)cc1)Nc1ccc(Br)cc1 — lower, 100%
- O=C(/C=C/Nc1cccc(O)c1)c1ccccc1 — lower, 98.8%
- CNc1nc(N)c([N+](=O)[O-])c(Nc2cccc(Cl)c2)n1 — lower, 94.1%
- CC(=O)Nc1ccc(-c2nc3ccccc3o2)cc1 — lower, 99.6%
- COc1ccc(N/C(C)=C/C(=O)c2ccccc2)cc1 — lower, 102%
- CNc1cccc2c1C(=O)c1ccccc1C2=O — lower, 102%
- Cc1ccc2c(Cl)cc(Cl)c(O)c2n1 — lower, 82.6%
- OCc1ccc(O)c2ncccc12 — lower, 101%

For `COc1ccc(-c2cc(C(F)(F)F)nc(S(C)(=O)=O)n2)cc1OC`, the GFP response relative to DMSO was 99.6% and 103%.
With `COCC(C)NC(=O)CCS(=O)(=O)c1nc(-c2ccc(OC)cc2)cc(C(F)(F)F)n1` (centres undefined) the GFP response relative to DMSO was 98.3% and 102%.
